Assay outcomes deposited in PubChem BioAssay by National Center for Advancing Translational Sciences (NCATS).
Cycloheximide cs – Cycloheximide Counterscreen for Small Molecule Inhibitors of Shiga Toxin; cell reporter, cycloheximide protein synthesis inhibition counterscreen; 300,000 tested, 12% active; max response, %; in the data active = max response mostly above about 13%, no sharp cut-off; inactive = mostly below about 14%; also: read at 38.3 µM for the half of the compounds with a filed dose; 0% is about no effect
Pf growth 48h – Primary qHTS for delayed death inhibitors of the malarial parasite plastid, 48 hour incubation; P. falciparum luciferase growth in erythrocytes, 48 h; 310,000 tested, 5.9% active; Potency, µM (series often up to 28.7 µM), for inactives: at the highest dose activity change, negative = inhibition, most hits filed as inhibitors; also: potency is read from the fitted curve at half-maximal effect; % is scaled to controls: 0 for no effect and ±100 for the full control effect
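In quantitative HTS format, infected erythrocytes bearing luciferase-reporter parasites were treated for a single generation at 37 C. Luminescence after adding detection reagent served as the growth measure.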
Pf growth 96h – Primary qHTS for delayed death inhibitors of the malarial parasite plastid, 96 hour incubation | Potency, µM (highest dose often 28.7 µM), for inactives: at the top dose activity change, negative = inhibition, most hits filed as inhibitors | P. falciparum luciferase reporter growth, 96 h | 320,000 tested, 6.9% active | AID 504834, 2011; also: potency is read from the fitted curve at half-maximal effect; % is scaled to controls: 0 for no effect and ±100 for the full control effect
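P. falciparum expressing integrated firefly luciferase, in erythrocytes at 2% hematocrit, 0.05% parasitemia, incubated with compounds 96 h at 37 C, 5% CO2. Growth inhibition read as loss of luminescence; two-generation exposure targets delayed-death apicoplast inhibitors.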
Shiga inhibitor – A qHTS for Small Molecule Inhibitors of Shiga Toxin; Vero cells, Shiga toxin protein synthesis inhibition reporter; inhibition, % at 38.7 µM; 290,000 tested, 9.2% active; AID 2315, 2010; in the data active = inhibition mostly above about 28%, no sharp cut-off; inactive = mostly below about 43%; also: 0% is about no effect
Active calls of the source: *; ? = inconclusive; nt = no result shown; + = active, no number; [ ] = dose if it differs, or a comment. The list is not random: actives were taken first. Their share in the collection is about 21%. Unless noted, calls follow the shape of the dose curve; as a rule, active = well fitted inhibition curve with a large enough effect; inconclusive = small, poorly fitted or top-dose-only effect, or another doubt; inactive = no such curve, though single readings can be large or run the other way.

SMILES	Cycloheximide cs	Pf growth 48h	Pf growth 96h	Shiga inhibitor
CS(=O)CSc1nc2c(cc1C#N)CCCC2 (stereo not drawn)	10.0	19.7%	?	-9.5
Cc1ccc(-c2nn(-c3ccccc3)c3[nH]c(=O)c(CNCc4ccccc4)cc23)cc1	-1.1	1.04µM*	-17.5%	-2.9
COC(=O)c1ccc(COc2ccc(/C=C(\C#N)c3nc4ccccc4[nH]3)cc2OC)o1	32.6*	1.31µM*	?	81.3*
O=C(Nc1ccc(F)cc1)N1CCc2ccccc2C1	50.6*	84.0%	32.2%	91.1*
CCc1ccc(NC(=O)COc2ccc(/C=C(/C#N)c3nc4ccccc4[nH]3)cc2OC)cc1	22.1*	2.62µM*	?	+
COCCn1cnc2c1c(=O)n(CC(=O)c1ccc3c(c1)OCCO3)c(=O)n2Cc1ccccc1	9.7*	-22.1%	-15.5%	19.1
CCOC(=O)CC(=O)CSc1nc2c(cc1C#N)CCCCCC2	-1.7	2.33µM*	1.17µM*	13.2
CCn1c2c(c(=N)c3c1CCC3)CCC2	-5.6	0.465µM*	0.185µM*	7.1
Nc1nc(Nc2ccccc2)nc(C(F)(F)F)n1	30.0*	40.4%	7.38µM*	47.3
Cc1ccc(-c2csc3ncnc(NCCN4CCOCC4)c23)cc1	-3.4	13.1µM*	10.4µM*	-12.5
CCn1cnc2c1c(=O)n(CC(=O)Nc1ccc3c(c1)OC(F)(F)O3)c(=O)n2Cc1ccccc1	-1.8	?	nt	-5.1
CCCC(C)NC(=O)CN1C(=O)NC2(CCc3ccccc32)C1=O (stereo not drawn)	-2.4	5.0%	-5.0%	-2.5
COc1ccc(-c2nc3cnccn3c2NCc2ccccc2)cc1SC1CCCCC1	nt	?	13.1µM*	nt
COC(=O)C(Cc1ccc(O)cc1)NC(=O)CCc1nc2ccccc2s1 (stereo not drawn)	-6.5	0.0%	?	-5.3
CCOc1ccc(N2C(=O)C3C4C=CC([C@H]5CC45)[C@@H]3C2=O)cc1 (stereo partly drawn)	2.4	0.8%[0.00184 µM]	34.0%	29.2
COc1cc(CCCN2C(N)=NC[C@@H]2Cc2ccccc2)cc(OC)c1OC	-2.2	9.28µM*	9.28µM*	-4.6
COc1ccc(CCNC(=O)CSc2nn(-c3ccccc3)c(=S)s2)cc1OC	-3.9	10.4µM*	?	-13.5
COc1ccc(-c2cnnc(N/N=C/c3ccc(O)cc3)n2)cc1	30.0	-3.7%	13.0%	30.8
CCOc1ccc(N(CC(=O)N2CC=C(c3ccccc3)CC2)S(=O)(=O)c2c(C)noc2C)cc1	-6.1	nt	34.6%	-14.2
Clc1cc(NCc2ccccc2)ncn1	nt	-2.5%	75.8%	nt
CCSc1nc2sc3c(c2c(=O)n1-c1ccccc1C)CCN(C)C3	-5.3	5.22µM*	1.47µM*	-13.9
COc1ccccc1/C=C\C=N\NC(=O)CCn1nnc2ccccc21	0.8	0.9%	?	-4.5
CC(COc1ccccc1)NC(C)C(O)c1ccc(O)cc1 (stereo not drawn)	-1.5	-14.4%	?	-15.0
OC[C@H]1O[C@@H](Oc2cc(O)cc(/C=C/c3ccc(O)cc3)c2)[C@H](O)[C@@H](O)[C@@H]1O	27.5*	nt	nt	95.0*
Cc1ccc(S(=O)(=O)N2CCCC2C(=O)NCc2ccc3c(c2)OCO3)cc1 (stereo not drawn)	10.4	?	?	-7.7
SMILES	Cycloheximide cs	Pf growth 48h	Pf growth 96h	Shiga inhibitor
Cn1ccnc1C(=O)c1cccc(Br)c1	16.5*	33.3%	13.0%	39.5*
CCN(CC(=O)Nc1c(F)cccc1F)C(=O)c1ccc(=O)n(Cc2ccccc2)n1	-2.5	61.6%	-2.3%	-1.9
CC(C)(C)C(=O)NC1CCN(CC(=O)Nc2ccc3c(c2)OCO3)CC1	-0.5	-7.9%	-14.7%	-1.4
Fc1ccccc1OCCCCCN1CCCC1	8.6	?	-3.1%	-9.1
O=C(Nc1ccc(Cl)cn1)c1ccc(COCC(F)(F)C(F)F)o1	18.3*	43.6%	nt	67.5*
Cc1cccc(NC(=O)Nc2ccc(Cl)cc2)n1	22.1*	116.9%	-12.0%	39.0*
Cn1c(=O)c2c(ncn2Cc2ccc(Cl)c(Cl)c2)n(C)c1=O	1.1	-17.9%	8.2%	-5.4
O=C(OCC(=O)c1ccc[nH]1)C1=COCCO1	nt	7.3%	-23.4%	nt
Cc1ccc(/C=C/C(=O)OCC(=O)NC(=O)NCc2ccco2)cc1	nt	-17.4%	4.4%	nt
Cc1ccc(C(=O)Nc2ccc(Cl)cn2)cc1	33.8*	164.1%	7.7%	54.8*
O=C(NC(=S)NC1CCSC1=O)c1ccc([N+](=O)[O-])cc1 (stereo not drawn)	12.2	25.4%	10.4µM*	-13.0
COc1ccc(NC(=O)CSc2nnc(-c3cccnc3)s2)cc1	-3.2	10.9%	6.57µM*	9.6
CCCOc1ccc(-c2nc(SCc3ccccc3)[nH]c(=O)c2C#N)cc1OC	-1.0	?	2.0%	-4.9
CSc1ccc(S(=O)(=O)NCC(=O)OCC(=O)N(Cc2ccccc2)C(C)C)cc1[N+](=O)[O-]	nt	-6.3%	-1.0%	nt
Cn1cc(SCC(=O)Nc2nc3ccccc3s2)c2ccccc21	29.0*	-1.5%	23.2%	23.9
COc1ccc(OC)c(-n2nnnc2SCC(=O)N2CCN(C(=O)c3ccco3)CC2)c1	9.4	-8.8%	?	9.0
COc1ccc(OC)c(Nc2nc(NCCO)c3ccccc3n2)c1	-3.4	2.08µM*	?	7.9
CCCn1c(=N)n(CC(O)COc2ccc(C)cc2)c2ccccc21 (stereo not drawn)	-3.9	2.08µM*	5.22µM*	-7.3
Cn1c(-c2ccccc2)cnc1NCc1ccc(F)cc1	24.1*	55.1%	6.1%	39.3
Nc1nc2ccccc2n1/N=C/c1ccc2c(c1)OCO2	31.9*	-22.1%	-23.9%	91.4*
CCN(Cc1ccccc1)S(=O)(=O)c1cc(C(=O)NCC2CCCCC2)ccc1OC	-2.9	?	11.7µM*	-11.2
CCN(CC)S(=O)(=O)c1ccc(N2CCN(C)CC2)c(NC(=O)Nc2ccc(C)cc2)c1	16.7*	9.28µM*	?	2.0
CC(C)N1CCN(Cc2coc3ccccc3c2=O)CC1CCO (stereo not drawn)	16.8*	17.0%	0.0%	24.4
CCN(CC(=O)NCc1cccs1)C(=O)c1cc(S(=O)(=O)NCc2ccccc2)ccc1C	nt	?	-2.7%	nt
CCOC(=O)Cn1nc(-c2ccc(C)cc2)ccc1=O	19.2*	9.7%	nt	27.6*
SMILES	Cycloheximide cs	Pf growth 48h	Pf growth 96h	Shiga inhibitor
CN(C)c1ccc(-n2cccc2)cc1	16.5*	5.1%	-7.1%	20.2
Cc1[nH]c2ccccc2c1C(=O)C(=O)NCCOc1ccccc1	25.2	?	52.0%	17.1
CC(C)Cc1nnc(NC(=O)CSc2ncn[nH]2)s1	-1.5	20.7%	nt	-2.1
Clc1ccc(-c2nc3ccncc3[nH]2)cc1	81.8*	?	20.7%	58.5*
COc1cc2c(c3oc(-c4ccccc4)cc(=O)c13)C=CC(C)(C)O2	25.0*	?	?	37.1*
CNS(=O)(=O)c1cccc(C(=O)OCC(=O)N2CCCC2)c1	4.6	35.7%	36.7%	-5.6
CC/C(=N\NC(=O)c1ccccc1O)c1c(O)n(C2CCCCC2)c(=O)[nH]c1=O	23.4*	?	11.7µM*	51.6*
O=C(/C=C/c1cccc(Cl)c1)N1CCC(Cc2ccccc2)CC1	12.0*	32.7%	-10.3%	53.6*
C/C(CC(c1ccccc1)c1c(O)c2ccccc2oc1=O)=N\NC(N)=S (stereo not drawn)	-0.6	?	10.4µM*	25.7
Cc1cc(NCc2ccco2)n2ncnc2n1	-2.1	0.6%	?	-13.3
CCc1nnc(NC(=O)CCC(=O)N2CCN(Cc3ccc(F)cc3)CC2)s1	-0.5	6.8%	-43.6%	-9.3
